Data on 16 compounds can be found in PubChem BioAssay (NCATS).

Assay [1] in a line: Quantitative High-Throughput drug screen in 47 multiple myeloma cell lines against the NCATS MIPE library collection: FR4_PLB cell viability assay (AID 1918924; further: nearly all actives have a fitted effect of over 35% in size). In short, it runs like this:
(§1)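 Luminescent ATP measurement with CellTiter-Glo gives viability, scaled between DMSO-only wells (100%) and media-only wells (0%). Cells, 500 per well, faced library compounds for 48 hours at 37C.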

Assay [2] is described as follows: Quantitative High-Throughput drug screen in 47 multiple myeloma cell lines against the NCATS MIPE library collection: EJM_DSMZ cell viability assay (AID 1918926; further: nearly all actives have a fitted effect of over 30% in size; further: potency means the concentration at half of the fitted maximal effect). An outline of the steps:
(§2)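 Primary qHTS used for cherry-picking: cells at 500/well, library compounds for 48 h (37C, 5% CO2), luminescent ATP assay.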

Assay [3] is described as follows: Quantitative High-Throughput drug screen in 47 multiple myeloma cell lines against the NCATS MIPE library collection: Karpas620_DSMZ cell viability assay (AID 1918959). Further: nearly all actives have a fitted effect of over 30% in size. Further: potency means the concentration at half of the fitted maximal effect. In short, it runs like this:
as §1

Assay [4] in a line: Quantitative High-Throughput drug screen in 47 multiple myeloma cell lines against the NCATS MIPE library collection: KMM1_JCRB cell viability assay (AID 1918960). Further: nearly all actives have a fitted effect of over 30% in size. Further: potency means the concentration at half of the fitted maximal effect. In short, it runs like this:
(§3)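 Myeloma cells at 500 per well in 1536-well format treated with MIPE 4.0 library by pin transfer for 48 h at 37C, 5% CO2. Viability from ATP luminescence (CellTiter-Glo), normalized to DMSO (100%) and media-only (0%) wells.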

A short description of assay [5]: Quantitative High-Throughput drug screen in 47 multiple myeloma cell lines against the NCATS MIPE library collection: Delta47_JCRB cell viability assay (AID 1918925; further: nearly all actives have a fitted effect of over 45% in size; further: potency means the concentration at half of the fitted maximal effect). An outline of the steps: as §2
A short description of assay [6]: Quantitative High-Throughput drug screen in 47 multiple myeloma cell lines against the NCATS MIPE library collection: ARD_JJKsccE7 cell viability assay (AID 1918929; further: potency means the concentration at half of the fitted maximal effect). In short, it runs like this: as §2
Assay [7] can be described thus: Quantitative High-Throughput drug screen in 47 multiple myeloma cell lines against the NCATS MIPE library collection: AMO1_DSMZ cell viability assay (AID 1918927; further: nearly all actives have a fitted effect of over 30% in size; further: potency means the concentration at half of the fitted maximal effect). In short, it runs like this:
as §2

The nature of assay [8]: Quantitative High-Throughput drug screen in 47 multiple myeloma cell lines against the NCATS MIPE library collection: ARP1_JJKsccF8 cell viability assay (AID 1918928; further: nearly all actives have a fitted effect of over 40% in size; further: potency means the concentration at half of the fitted maximal effect). An outline of the steps: as §3
Assay [9] can be described thus: Quantitative High-Throughput drug screen in 47 multiple myeloma cell lines against the NCATS MIPE library collection: Karpas417_ECACC cell viability assay (AID 1918961). As to conditions: Karpas417 myeloma viability, CellTiter-Glo ATP luminescence, 48 h; viability (% of DMSO): at 45.8 µM (top of the series). In short, it runs like this: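 Steps: seed 500 cells per well; pin-transfer MIPE 4.0 library; incubate 48 h at 37C, 5% CO2, humidified; add CellTiter-Glo, 5 min room temperature; read luminescence.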
Background: ATP-based viability assays read luminescence as a measure of living cells.

Records with an inconclusive call do not appear. Calls of active or inactive are those of the source. The call rests on the fitted dose curve; in most records, active means well fitted cell-killing curve with a large enough effect; inconclusive means small, poorly fitted or top-dose-only effect, or effect the other way; inactive means no such curve, though single readings can be large or run the other way.

Consider `O=C(O)c1cn(C2CC2)c2cc(N3CCNCC3)c(F)cc2c1=O`, for which the Potency result in assay [1], in assay [2], in [3] and in assay [4] was “inactive” throughout.

For the compound `O=c1oc2c(O)c(O)cc3c(=O)oc4c(O)c(O)cc1c4c23`, the Potency result in [1], in assay [5], in assay [6] and in assay [3] was “inactive” in each case.

For the compound `COc1c(N2CCNC(C)C2)c(F)cc2c(=O)c(C(=O)O)cn(C3CC3)c12` (centres undefined), the Potency result in [1], in [2], in [7], in [8], in assay [6] and in [3] was “inactive” throughout. For the same compound, the Potency result in [9] was “inactive”.

As for `CNS(=O)(=O)Cc1ccc2[nH]cc(CCN(C)C)c2c1`, the Potency result in assay [1], in assay [2] and in assay [4] was “inactive” throughout. The viability (% of DMSO) in assay [9] was 103% (active).

As to `COc1ccc(C(=O)CC(=O)c2ccc(C(C)(C)C)cc2)cc1`, the Potency was 1.48 µM (active) in assay [2]; 1.87 µM (active) in assay [7]; 10.5 µM (active) in assay [8]; 18.7 µM (active) in [6]; 4.18 µM (active) in [3]; 7.43 µM (active) in [4].

As to `CC(C)C1CCC(C(=O)N[C@H](Cc2ccccc2)C(=O)O)CC1` (some centres undefined), the Potency entry in assay [5], in assay [2], in assay [7] and in assay [3] was “inactive” in each case.

Regarding `CC(=O)[C@H]1CC[C@H]2[C@@H]3CCC4=CC(=O)CC[C@]4(C)[C@H]3CC[C@]12C`, the Potency entry in assay [5] and in assay [4] was “inactive” in each case.

As for `CNC1CCCN(c2c(F)cc3c(=O)c(C(=O)O)cn(C4CC4)c3c2OC)C1` (centres undefined), the Potency result in [1], in assay [8] and in [6] was “inactive” in each case.

As for `COCCCOc1cc(C[C@@H](C[C@H](N)[C@@H](O)C[C@H](C(=O)NCC(C)(C)C(N)=O)C(C)C)C(C)C)ccc1OC`, the Potency entry in [2], in [7], in assay [8] and in [3] was “inactive” throughout.

For `CCC(=O)O[C@]1(C(=O)CCl)[C@@H](C)C[C@H]2[C@@H]3CCC4=CC(=O)C=C[C@]4(C)[C@@]3(F)[C@@H](O)C[C@@]21C`, the Potency result in assay [2] was “inactive”.

On to `Cc1ncc([N+](=O)[O-])n1CCO`, for which the Potency entry in assay [5], in [2], in [3] and in assay [4] was “inactive” each time.

As to `NC(=O)c1ccc2[nH]ccc2c1`, the Potency result in assay [5], in assay [8], in assay [3] and in assay [9] was “inactive” throughout.

Regarding `CCn1cc(C(=O)O)c(=O)c2cc(F)c(N3CCNCC3)nc21`, the Potency entry in [5], in assay [2], in [3] and in assay [4] was “inactive” throughout.

With `N[C@@H](C(=O)N[C@@H]1C(=O)N2C(C(=O)O)=C(Cl)CS[C@H]12)c1ccccc1`, the Potency result in [5], in [2], in assay [7], in assay [8], in assay [6] and in assay [4] was “inactive” throughout.

As to `CC(C)(C)NC(=O)[C@H]1CC[C@H]2[C@@H]3CC[C@H]4NC(=O)C=C[C@]4(C)[C@H]3CC[C@]12C`, the Potency was 0.526 µM (active) in assay [5], 0.662 µM (active) in assay [2], 18.7 µM (active) in assay [7] and 20.9 µM (active) in assay [6].

As to `NC(N)=NC(N)=NCCc1ccccc1`, the Potency is 9.35 µM (active) in assay [5], 4.69 µM (active) in [2] and 14.8 µM (active) in assay [8].
